Screening data deposited in PubChem BioAssay by National Center for Advancing Translational Sciences (NCATS).
FH mod – Identification of activators of human fumarate hydratase by quantitative high-throughput screening | Fumarate hydratase, mitochondrial (Homo sapiens), P07954 | FH coupled MDH/diaphorase resazurin fluorescence, 15 min | Potency, µM (titrated, usually from 79.9 µM), for the others: at the top dose activity change, negative = inhibition, hits mostly inhibitors | actives 0.22% (n = 54,000); further: potency means the concentration at half of the fitted maximal effect; on the % scale 0 is the no-effect control and ±100 the full control effect; the screen sought activators but most active calls are inhibition curves; nearly all actives have a fitted effect of over 45% in size
Target sequence (P07954 whole entry, looked up): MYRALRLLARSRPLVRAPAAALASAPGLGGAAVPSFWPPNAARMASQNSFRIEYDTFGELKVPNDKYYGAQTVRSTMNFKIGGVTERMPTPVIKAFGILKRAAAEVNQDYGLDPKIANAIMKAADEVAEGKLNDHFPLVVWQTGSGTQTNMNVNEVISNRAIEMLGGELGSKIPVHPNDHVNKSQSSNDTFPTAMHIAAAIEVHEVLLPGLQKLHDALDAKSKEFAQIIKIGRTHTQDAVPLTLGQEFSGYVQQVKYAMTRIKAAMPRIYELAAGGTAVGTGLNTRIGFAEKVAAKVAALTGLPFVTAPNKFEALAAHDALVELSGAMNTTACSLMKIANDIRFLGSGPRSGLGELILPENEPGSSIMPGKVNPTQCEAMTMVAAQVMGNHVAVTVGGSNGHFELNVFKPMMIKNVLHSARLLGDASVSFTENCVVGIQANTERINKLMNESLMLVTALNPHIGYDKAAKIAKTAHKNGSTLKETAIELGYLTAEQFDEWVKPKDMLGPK
GALK inhibitor – inhibitors of human galactokinase (GALK). P51570. AID 1347072. 44,000 tested, under 10 active. Potency, µM (titrated, usually from 57.5 µM), inactives show at the highest dose activity, negative = inhibition, actives largely listed as inhibitors. recombinant GALK, Kinase-Glo ATP luminescence, 1 h;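 further: plate controls were full GALK reaction for no effect and reaction lacking GALK for full effect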
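5 nM GALK with 35 µM ATP and 100 µM galactose in HEPES pH 8.0, MgCl2, NaCl, DTT, BSA; 1 h RT reaction, remaining ATP detected by Kinase-Glo Plus luminescence after 10 min; qHTS concentration series.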
HTT prom inh – inhibitors of huntingtin promoter activity | HEK293 HTT promoter firefly luciferase reporter, 24 h | Potency, µM (highest dose often 57.5 µM), without a hit: at the highest dose activity change, negative = inhibition, most hits filed as inhibitors | actives 0.93% (n = 48,000); further: potency means the concentration at half of the fitted maximal effect; nearly all actives have a fitted effect of over 50% in size
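Luminescence was read after Dual-Glo reagent and a 10 min room-temperature incubation. Values were normalized to vehicle (0% activity) and zero RLU (-100% activity). Reporter HEK293 cells had been exposed to compounds (up to 57.5 uM final) for 24 h.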
HTT-AS act – activates huntingtin-antisense promoter activity | HEK293 HTT-AS promoter firefly luciferase reporter, 24 h; response scale: percent change from vehicle, -100% = no light | Potency, µM (top dose mostly 57.5 µM), without a hit: at the top dose activity change, positive = activation, actives largely listed as activators | actives 0.24% (n = 48,000) | AID 1508624; further: potency means the concentration at half of the fitted maximal effect; nearly all actives have a fitted effect of over 55% in size
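HEK293 Fluc reporter, 2,500 cells/well, 24 h pre-culture; cpds up to 57.5 uM final, 24 h 37 degrees C; Dual-Glo, 10 min RT; normalized vehicle = 0%, zero RLU = -100%.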
NTMT1 inh – NTMT1 methyltransferase inhibition. Q9BV86. NTMT1 MTase-Glo SAH luminescence, purified enzyme. Potency, µM (doses to about 114 µM), without a hit: top-dose activity change, negative = inhibition, actives largely listed as inhibitors. actives 2.5% (n = 59,000). AID 1645870;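 further: potency means the concentration at half of the fitted maximal effect; plate controls were DMSO vehicle for no effect and no enzyme for full effect; nearly all actives have a fitted effect of over 65% in size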
Target sequence (Q9BV86 whole entry, looked up): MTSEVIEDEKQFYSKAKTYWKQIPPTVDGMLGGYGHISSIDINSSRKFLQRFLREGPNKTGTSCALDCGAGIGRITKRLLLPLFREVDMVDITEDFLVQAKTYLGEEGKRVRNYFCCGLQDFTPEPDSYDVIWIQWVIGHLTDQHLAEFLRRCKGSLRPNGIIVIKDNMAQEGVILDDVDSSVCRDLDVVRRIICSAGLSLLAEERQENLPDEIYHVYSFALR
* hit, by the source's call; ? = inconclusive; . = not tested or not shown; ! = not confirmed by another sample; [ ] = remark or other dose. This is a sample that favours compounds with a hit; in the whole collection about 2.5% have one here. The call rests on the fitted dose curve; in most records, active means well fitted curve in the direction sought with a large enough effect; inconclusive means small, poorly fitted or top-dose-only effect, or another doubt; inactive means no such curve, though single readings can be large; an effect the other way counts as inactive or inconclusive.

SMILES | FH mod | GALK inhibitor | HTT prom inh | HTT-AS act | NTMT1 inh
CN(C)CCCNc1ccc(NC(=O)c2cccs2)cn1 | . | . | . | . | 9%[57.5 µM]
Cc1ccc2nc(-c3cc(NC(=O)COc4ccc(C)c(C)c4)ccc3Cl)oc2c1 | -21% | 0% | 7% | 2.5µM* | -1%
COc1ccc(C(=O)Nc2ccc(-c3nc4ccccc4[nH]3)cc2)cc1F | . | . | . | . | 18%[57.5 µM]
Cc1cc(C)cc(NC(=O)c2cc(S(=O)(=O)N3CCC(C)CC3)cn2C)c1 | 3% | -1% | -20% | -26% | 89µM*
Cc1ccc(/C=C/C(=O)Nc2ccccc2C(N)=O)o1 | -9% | 4% | 60% | 4µM* | ?
Cc1ccc(C)c(Nc2nc3nonc3nc2Nc2cccc(C)c2C)c1 | ? | -2% | ? | -88% | 11%
Nc1ccc(O)c(C(=O)O)c1 | ? | . | -3% | -6% | 40µM*
CC(C)(C)C1CCc2nc(NC(=O)c3cccc(Cl)c3)sc2C1 (stereo unspecified) | ? | 2% | 0.35µM* | -76% | -26%
C=C1c2cccc(O)c2C(O)=C2C(=O)[C@]3(O)C(O)=C(C(N)=O)C(=O)[C@@H](N(C)C)[C@@H]3[C@@H](O)[C@H]12 | -24%[53.3 µM] | . | -6% | -10% | 25µM*
CCOc1ccc(Cn2c(=O)oc3ccccc32)cc1 | 2% | -15% | 8% | -7% | -4%
FC(F)(F)c1ccccc1-c1nc(NCc2ccc(-c3cccc(Cl)c3)cc2)c2ccccc2n1 | . | . | . | . | 18%
COC(=O)C1=C(C)NC(c2ncc(F)cc2F)=N[C@H]1c1ccc(F)cc1Cl | . | . | . | . | 15%
CC(C)(C)OC(=O)N1CCN(c2ccc(NCc3cnc(-c4ccc(C#N)cc4)s3)cc2)CC1 | . | . | . | . | 0%[57.5 µM]
O=C(Nc1cccc(C(F)(F)F)c1)Nc1cc(S(=O)(=O)NC2CC2)ccc1-c1ccsc1 | 19µM*! | . | ? | -18% | 3%[57.5 µM]
Clc1cccc(-n2ncc3c(NCCCN4CCOCC4)ncnc32)c1 | -5% | 2% | -8% | 3% | 50µM*
Cc1ccc(C)c(Cn2c(=O)n(CCCCC(=O)NCc3ccc4c(c3)OCO4)c(=O)c3ccccc32)c1 | 3% | -2% | -3% | -20% | 89µM*
O=C(Nc1ccc2oc(-c3cccnc3)nc2c1)c1ccc(-c2cccc(Cl)c2)o1 | 2% | -2% | ? | -33% | 25µM*
Fc1cnc(-c2ccccc2C(F)F)nc1NCc1ccc(-c2ccn[nH]2)cc1 | . | . | . | . | -3%
Clc1cccc(-c2ccc3ncnc(NCc4cccs4)c3c2)c1 | . | . | . | . | -23%
O=C(O)C[C@H]1CCC(=O)[C@@H]1C/C=C\CCO | 1% | . | . | . | -11%[57.5 µM]
O=C(NCCc1ccccc1)C(=O)NCC(c1cccnc1)N1CCN(c2ccccc2)CC1 (stereo unspecified) | -2% | -4% | ? | -41% | -19%
COC1C(CO)OC(n2cnc3c(=O)[nH]cnc32)C1O (stereo unspecified) | -1% | . | . | . | ?
CC1(C)CC2C(C1)C1(C)CCC13OC3(CO)C2O (stereo unspecified) | 0% | . | . | . | 5%[57.5 µM]
Cc1ccc(NCc2cccn2-c2nnc(N3CCC(C(=O)NCCC(C)C)CC3)s2)cc1 | -1% | 4% | ? | -45% | ?
O=C(Nc1ccc(N2CCOCC2)c(C(=O)O)c1)c1ccc(Br)cc1 | -12% | -2% | -2% | 18% | 89µM*
SMILES | FH mod | GALK inhibitor | HTT prom inh | HTT-AS act | NTMT1 inh
Fc1cc(Nc2nc(-c3ccncc3)nc3ccccc23)ccc1-c1cc(F)c(F)c(F)c1 | . | . | . | . | -1%
Cc1cc(N[S+](=O)([O-])c2cc3c(cc2Cl)CCC(=O)N3)ccc1Br | . | . | . | . | -5%[57.5 µM]
O=S(=O)(Nc1ccc(C2CCNCC2)cc1)c1ccc(NCc2cccc(Cl)c2O)cc1 | . | . | . | . | 22µM*
Cc1cccc(-n2ncc3c(NCCOCCO)ncnc32)c1 | -5% | 2% | 39% | 4µM* | ?
CCOc1ccc(NC(=O)C(=O)NCc2ccco2)cc1 | 6% | 0% | -18%[11.5 µM] | 16% | -2%
Nc1cc(COc2c(Cl)cc(C[C@H](N)C(=O)O)cc2Cl)c2oc(-c3ccccc3)nc2c1 | . | . | . | . | -2%
O=S(=O)(c1cccc2c(I)cccc12)N1CCCNCC1 | -5% | . | . | . | 40µM*!
CN1C(=O)NC(c2ccccc2Cl)C2=C1CCCC2=O (stereo unspecified) | . | . | . | . | 5%
Oc1ccc(CNc2ccc3ccccc3n2)c2cccnc12 | . | . | . | . | 12%[57.5 µM]
COc1cc2nc(N3CCCC3)nc(NCCCCCN3CCCC3)c2cc1OC | 5% | . | . | . | 32µM*
COc1ccc(Oc2cc(NCCC(F)(F)F)c3ncc(-c4ccc(C(=O)NC5CC5)c(C)c4)n3n2)c(F)c1F | . | . | . | . | 11%
CCCc1ccc(S(=O)(=O)N2CCC(c3nnc(-c4cccc(C)c4)o3)CC2)cc1 | ? | 7% | ? | -67% | 79µM*
O=C(/C=C/c1ccccc1)OC[C@H]1O[C@@H](OC(=O)c2cc(O)c(O)c(O)c2)[C@H](O)[C@@H](O)[C@@H]1O | -18%[53.3 µM] | . | . | . | ?
Cc1oc(-c2ccc(Cl)cc2)nc1CN1CCC(C(=O)NCCCN2CCN(c3cccc(Cl)c3)CC2)CC1 | ? | 8% | -21% | -30% | 79µM*
COc1cnc(-c2ccc(Cn3c(CC(C)(C)C(=O)O)c(SC(C)(C)C)c4cc(OC[C@@H]5Cc6ccccc6N5C(C)=O)ccc43)cc2)nc1 | ? | . | . | . | 12%[29.8 µM]
Cc1cccc(CN2CCN(C(c3ccccc3)c3ccc(Cl)cc3)CC2)c1 (stereo unspecified) | 1%[53.3 µM] | . | -2% | -16% | 32µM*!
FC(F)(F)c1ccc(-c2nc(NCc3ccc(-c4cccnc4)cc3)c3ccccc3n2)cc1 | . | . | . | . | -5%
C#C[C@]1(O)CC[C@H]2[C@@H]3[C@H](C)CC4=C(CCC(=O)C4)[C@H]3CC[C@@]21C | -1%[53.3 µM] | . | 0% | -20% | 25µM*!
Cc1[nH]c(/C=C2\C(=O)Nc3ccccc32)c(C)c1CCC(=O)O | 0% | . | . | . | ?
O=C(Nc1ccc2oc(-c3cccnc3)nc2c1)c1ccc(-c2ccc(Cl)cc2)o1 | -2% | -19% | 7% | 8% | ?
Cc1cc(NS(=O)(=O)c2ccc(NC(=O)Cc3cccc4ccccc34)cc2)no1 | . | . | . | . | 0%
CCN(CC)CCCC[C@H](NC(=O)[C@H](CC(C)C)NC(=O)[C@H](C)NC(=O)[C@H](Cc1ccccc1)NC(=O)c1ccc(C(C)(C)C)cc1)C(=O)N[C@@H](CO)C(=O)OC | . | . | . | . | 8%
Cc1nc2nc(-c3ccc(Cl)cc3Cl)nn2c(C)c1CCC(=O)Nc1ccc(F)cc1 | 8% | -2% | 7.9µM* | -80% | 4%
Cc1cccc(N2CCN(c3ncnc4c3nc3n4CCCCC3)CC2C)c1 (stereo unspecified) | ? | 1% | 5µM* | -93% | -4%
Cc1ccc(C)c(Cn2c(=O)n(CCCCC(=O)NCc3ccccc3Cl)c(=O)c3ccccc32)c1 | ? | 7% | 2% | -7% | 79µM*
